Assay results taken from PubChem BioAssay (Tox21).
Results filed as inconclusive are left out. Calls of active or inactive are those of the source. Unless noted, calls come from the whole dose curve. Square brackets hold non-standard residues; d marks the D form. Peptide text beside a SMILES is read from it. * marks the point of attachment. Sta = CC(C)C[C@H](N)[C@@H](O)CC(=O)O; Isovaleryl = CC(C)CC(=O)*

What was measured:
[1] = Nuclear factor erythroid 2-related factor 2/antioxidant responsive element (Nrf2/ARE) small molecule agonists: qHTS cell viability counter screen in human keratinocytes (AID 1919968; active = well fitted curve in the direction sought with a large enough effect in the repeat runs; an effect the other way counts as inactive or inconclusive; note: nearly all actives have a fitted effect of over 55% in size)
Procedure, shortened: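 After a 5 h attachment period, ARE-reporter keratinocytes were dosed with compounds in DMSO and then cultured 23 h at 37 C. Cell viability came from CellTiter-Fluor signal read after a further 1 h.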

[2] = Nuclear factor erythroid 2-related factor 2/antioxidant responsive element (Nrf2/ARE) small molecule agonists: luciferase reporter gene qHTS assay in human keratinocytes (AID 1919969); note: nearly all actives have a fitted effect of over 35% in size; note: potency is the fitted concentration of half-maximal effect
[3] = target: Gonadotropin-releasing hormone receptor (Homo sapiens) (UniProt P30968); assay: Human gonadotropin-releasing hormone receptor (GnRHR) small molecule agonists, calcium flux assay in GnRHR-HEK293 cells (AID 1920063); note: nearly all actives have a fitted effect of over 35% in size
Procedure, shortened: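 We seeded human GnRHR-expressing HEK293 cells for 18 hours, loaded them with calcium dye for an hour at 37 C, added test compounds, and recorded fluorescence intensity kinetically for three minutes.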

[4] = target: KiSS-1 receptor (Homo sapiens) (UniProt Q969F8); assay: Human kisspeptin (KISS1R) small molecule agonists, calcium flux assay in KISS1R-HEK293 cells (AID 1920064; active = well fitted curve in the direction sought with a large enough effect in the repeat runs; an effect the other way counts as inactive or inconclusive)
Procedure, shortened: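 Kinetic calcium assay, 1 s sampling over 3 min at Ex/Em 480/540, in HEK293 cells engineered with human KISS1R; compounds delivered in DMSO after 1 h dye loading.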

[5] = G protein-coupled receptor (GPCR) small molecule agonists, calcium flux assay: HEK293 wild type cell line counter screen (AID 1920065)
Procedure, shortened: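 Calcium-sensitive dye, loaded 1 h at 37 C into cells cultured 18 h, reports compound-evoked calcium release as fluorescence (Ex/Em 480/540), measured over 3 min. Agonist mode; 15-point titrations, triplicate.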

[6] = p53 small molecule agonists, cell-based qHTS assay with human liver microsomes (AID 1963577);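 note: p53 response element beta-lactamase reporter cells with liver microsomes plus NADPH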
Procedure, shortened: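 Metabolically competent format: test substances, human liver microsomes and NADPH (both 0.5 mg/mL final) incubated with p53RE-bla cells 16 h at 37 C. Beta-lactamase reporter signal then quantified by fluorescence.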

[7] = p53 small molecule agonists, cell-based qHTS assay with rat liver microsomes (AID 1963578)
Procedure, shortened: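 Each plate received p53RE-bla cells, then compound, then rat liver microsomes and NADPH (both 0.5 mg/mL final). Plates were held 16 h at 37 C, and beta-lactamase activity was detected with LiveBLAzer over 2 h.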

[8] = p53 small molecule agonists, cell-based qHTS assay with human liver microsomes: qHTS cell viability counter screen (AID 1963579); note: nearly all actives have a fitted effect of over 45% in size; note: potency is the fitted concentration of half-maximal effect
Procedure, shortened: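 Tox21 library compounds, delivered from DMSO stocks, were tested on p53RE-bla cells together with 0.5 mg/mL human liver microsomes and 0.5 mg/mL NADPH (final) over 16 h at 37 C; CellTiter-Glo luminescence served as the cytotoxicity measure.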

[9] = p53 small molecule agonists, cell-based qHTS assay with rat liver microsomes: qHTS cell viability counter screen (AID 1963580); note: nearly all actives have a fitted effect of over 45% in size
Procedure, shortened: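 Intracellular ATP, by CellTiter-Glo luminescence, defines viability. HCT-116 p53RE-bla cells, 4,000 per well, were compound-treated in the presence of rat liver microsomes and NADPH for 16 h at 37 C.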

[10] = p53 small molecule agonists, cell-based qHTS assay: qHTS cell viability counter screen (AID 1963581); note: nearly all actives have a fitted effect of over 45% in size
Procedure, shortened: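 Following 5 h attachment, HCT-116 p53RE-bla cells took up compound for 16 h at 37 C; the reporter was read with B/G FRET substrate (2 h RT), and viability then via CellTiter-Glo ATP luminescence.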

[11] = p53 small molecule agonists, cell-based qHTS assay (AID 1963582; active = well fitted activation curve with a large enough effect in the signal ratio in the repeat runs, not every such curve was filed as active; the % refers to the signal ratio; note: potency is the fitted concentration of half-maximal effect)
Procedure, shortened: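 In this cell-based concentration-response screen, a p53 response element drives beta-lactamase; cells received DMSO-borne compounds after 5 h culture and were incubated a further 16 h before FRET substrate development.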

[12] = target: 5-hydroxytryptamine receptor 2A (Homo sapiens) (UniProt P28223); assay: 5-hydroxytryptamine receptor 2A (HTR2A) small molecule agonists, cell-based qHTS assay (AID 1963587); note: nearly all actives have a fitted effect of over 30% in size
Procedure, shortened: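 Kinetic calcium-flux fluorescence (2 min, 1 sec intervals) after compound addition in agonist mode. HTR2A-CHO cells were cultured 18 h, then dye-loaded 1 h at 37 C.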

[13] = target: Muscarinic acetylcholine receptor M1 (Homo sapiens) (UniProt P11229); assay: Cholinergic receptor muscarinic 1 (CHRM1) small molecule antagonists, cell-based qHTS assay (AID 1963588); note: nearly all actives have a fitted effect of over 40% in size; note: potency is the fitted concentration of half-maximal effect
Procedure, shortened: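 CHRM1-CHO calcium-flux assay, antagonist mode. Cells were seeded 18 h, dye-loaded 1 h at 37 C and given compound for 5 min at RT, then acetylcholine was added at 50nM. FDSS fluorescence was read 3 min; 15 concentrations, three runs.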

[14] = target: Muscarinic acetylcholine receptor M1 (Homo sapiens) (UniProt P11229); assay: Cholinergic receptor muscarinic 1 (CHRM1) small molecule agonists, cell-based qHTS assay (AID 1963589); note: nearly all actives have a fitted effect of over 35% in size; note: potency is the fitted concentration of half-maximal effect
Procedure, shortened: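 Measures agonist-induced intracellular calcium rise. Stable human CHRM1 CHO line, 1 h dye load at 37 C, compounds from DMSO, kinetic fluorescence read.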

[15] = target: Beta-2 adrenergic receptor (Homo sapiens) (UniProt P07550); assay: Adrenergic beta2 receptor (ADRB2) small molecule antagonists, cell-based qHTS assay (AID 1963592); note: series mostly up to about 92 µM; nearly all actives have a fitted effect of over 50% in size
Procedure, shortened: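 Cells (CHO, stable ADRB2 overexpression) incubated 18-20hr at 37C; compounds added from DMSO; agonist mix (1nM isoproterenol, 100uM IBMX, 25uM Ro-20-1724) added; 0.5hr RT; d2-cAMP and anti-cAMP-cryptate added; 1hr RT; 665/615 nm read.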

[16] = target: Beta-2 adrenergic receptor (Homo sapiens) (UniProt P07550); assay: Adrenergic beta2 receptor (ADRB2) small molecule agonists, cell-based qHTS assay (AID 1963593);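 note: CHO cells stably overexpressing human ADRB2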
Procedure, shortened: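 CHO cells stably over-expressing ADRB2 were plated overnight at 37C, then dosed with compounds plus a stimulation mix containing 100uM IBMX and 25uM Ro-20-1724 for 0.5hr at room temperature. cAMP was measured by HTRF competition, 1hr.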

[17] = target: D(2) dopamine receptor (Homo sapiens) (UniProt P14416); assay: Dopamine D2 receptor (DRD2) small molecule antagonists, cell-based qHTS assay (AID 1963595; active = well fitted inhibition curve with a large enough effect in the signal ratio in the repeat runs, with a control signal flat; the % refers to the signal ratio; note: potency is the fitted concentration of half-maximal effect)
Procedure, shortened: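 In this cell-based antagonist screen, compounds act for 10 min at room temperature before a 30 min challenge with 12 nM quinpirole and 200 nM NKH477. cAMP is quantified by HTRF competition in DRD2-HEK293 cells containing 0.1 mM Ro20-1724.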

[18] = cAMP Responsive Elements (CRE) small molecule agonists, cell-based qHTS assay (AID 1963590)
Procedure, shortened: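 A CRE-responsive beta-lactamase reporter in HEK 293T cells was used. Treatment ran 3 h at 37 C; detection used LiveBLAzer B/G FRET substrate for 2 h at room temperature.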

[19] = cAMP Responsive Elements (CRE) small molecule antagonists, cell-based qHTS assay (AID 1963591; active = well fitted inhibition curve with a large enough effect in the signal ratio in the repeat runs, not every such curve was filed as active; the % refers to the signal ratio)
Procedure, shortened: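 HEK293T cells carrying a CRE-driven beta-lactamase reporter receive compound and NKH477 (0.25 uM final) for 3 h. Fluorescence from LiveBLAzer B/G FRET substrate is read after 2 h at room temperature.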

[20] = target: D(2) dopamine receptor (Homo sapiens) (UniProt P14416); assay: Dopamine D2 receptor (DRD2) small molecule agonists, cell-based qHTS assay (AID 1963594); note: nearly all actives have a fitted effect of over 35% in size
Procedure, shortened: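 cAMP accumulation in DRD2-HEK293 cells measured by HTRF after 1 h detection; compounds added 10 min before NKH477 (200nM […]) forskolin-analogue stimulation, 30 min at room temperature, with Ro20-1724 present at 0.1 mM final.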

Measured: Potency

5-hydroxytryptamine receptor 2A (Homo sapiens), sequence (P28223 whole entry, looked up): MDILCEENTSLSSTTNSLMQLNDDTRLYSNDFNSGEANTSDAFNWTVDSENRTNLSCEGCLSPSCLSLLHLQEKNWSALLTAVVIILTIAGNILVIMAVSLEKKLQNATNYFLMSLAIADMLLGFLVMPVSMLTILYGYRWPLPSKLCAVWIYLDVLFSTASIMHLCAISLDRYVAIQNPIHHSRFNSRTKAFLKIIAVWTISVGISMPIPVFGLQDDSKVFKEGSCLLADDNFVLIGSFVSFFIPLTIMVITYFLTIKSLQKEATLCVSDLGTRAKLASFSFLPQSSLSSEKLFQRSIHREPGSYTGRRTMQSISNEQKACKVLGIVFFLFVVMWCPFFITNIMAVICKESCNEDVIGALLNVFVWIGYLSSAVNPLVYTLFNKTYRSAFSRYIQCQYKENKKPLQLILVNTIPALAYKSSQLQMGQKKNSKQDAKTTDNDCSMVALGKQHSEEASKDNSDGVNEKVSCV
Muscarinic acetylcholine receptor M1 (Homo sapiens), sequence (P11229 whole entry, looked up): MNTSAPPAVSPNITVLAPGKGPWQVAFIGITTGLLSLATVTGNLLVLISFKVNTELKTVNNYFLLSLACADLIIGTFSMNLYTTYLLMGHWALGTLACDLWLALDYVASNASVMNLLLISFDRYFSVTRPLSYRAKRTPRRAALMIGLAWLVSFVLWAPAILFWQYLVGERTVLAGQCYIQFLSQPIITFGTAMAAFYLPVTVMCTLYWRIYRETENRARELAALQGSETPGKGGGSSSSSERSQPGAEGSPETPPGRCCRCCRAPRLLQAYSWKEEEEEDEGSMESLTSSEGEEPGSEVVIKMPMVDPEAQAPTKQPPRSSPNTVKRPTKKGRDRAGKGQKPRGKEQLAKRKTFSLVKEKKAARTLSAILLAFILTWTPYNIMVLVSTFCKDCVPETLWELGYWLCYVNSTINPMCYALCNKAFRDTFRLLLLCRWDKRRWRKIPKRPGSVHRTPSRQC
Beta-2 adrenergic receptor (Homo sapiens), sequence (P07550 whole entry, looked up): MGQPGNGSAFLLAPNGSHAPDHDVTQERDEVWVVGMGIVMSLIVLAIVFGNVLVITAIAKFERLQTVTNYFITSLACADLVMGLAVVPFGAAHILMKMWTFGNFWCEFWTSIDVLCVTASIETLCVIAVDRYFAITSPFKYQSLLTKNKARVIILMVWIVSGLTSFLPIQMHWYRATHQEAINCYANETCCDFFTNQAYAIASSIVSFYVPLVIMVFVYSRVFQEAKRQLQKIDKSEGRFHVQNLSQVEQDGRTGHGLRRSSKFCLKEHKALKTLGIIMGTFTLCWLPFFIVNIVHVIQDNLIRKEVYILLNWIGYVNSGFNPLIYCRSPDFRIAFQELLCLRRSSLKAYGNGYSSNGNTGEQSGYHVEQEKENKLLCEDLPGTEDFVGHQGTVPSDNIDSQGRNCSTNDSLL
Gonadotropin-releasing hormone receptor (Homo sapiens), sequence (P30968 whole entry, looked up): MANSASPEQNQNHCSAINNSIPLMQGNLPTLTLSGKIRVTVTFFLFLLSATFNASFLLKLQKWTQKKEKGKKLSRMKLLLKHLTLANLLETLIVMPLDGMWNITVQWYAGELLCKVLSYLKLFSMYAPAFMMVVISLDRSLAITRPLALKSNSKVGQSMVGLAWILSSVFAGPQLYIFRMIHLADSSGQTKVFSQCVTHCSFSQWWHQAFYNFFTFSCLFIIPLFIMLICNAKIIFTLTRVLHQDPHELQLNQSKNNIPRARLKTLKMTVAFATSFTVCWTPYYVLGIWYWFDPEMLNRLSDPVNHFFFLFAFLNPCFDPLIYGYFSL
D(2) dopamine receptor (Homo sapiens), sequence (P14416 whole entry, looked up): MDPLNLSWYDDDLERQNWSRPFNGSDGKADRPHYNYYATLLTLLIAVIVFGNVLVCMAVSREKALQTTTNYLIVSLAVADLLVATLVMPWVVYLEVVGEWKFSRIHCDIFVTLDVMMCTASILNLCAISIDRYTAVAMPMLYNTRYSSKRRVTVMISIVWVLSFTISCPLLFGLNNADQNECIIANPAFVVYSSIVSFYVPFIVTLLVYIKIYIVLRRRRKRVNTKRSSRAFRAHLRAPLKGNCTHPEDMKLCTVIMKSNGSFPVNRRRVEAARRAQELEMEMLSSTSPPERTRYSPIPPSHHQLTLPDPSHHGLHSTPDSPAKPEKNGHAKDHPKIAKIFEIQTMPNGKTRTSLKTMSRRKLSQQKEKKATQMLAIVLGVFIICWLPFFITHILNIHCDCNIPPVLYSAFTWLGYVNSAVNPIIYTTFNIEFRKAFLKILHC
KiSS-1 receptor (Homo sapiens), sequence (Q969F8 whole entry, looked up): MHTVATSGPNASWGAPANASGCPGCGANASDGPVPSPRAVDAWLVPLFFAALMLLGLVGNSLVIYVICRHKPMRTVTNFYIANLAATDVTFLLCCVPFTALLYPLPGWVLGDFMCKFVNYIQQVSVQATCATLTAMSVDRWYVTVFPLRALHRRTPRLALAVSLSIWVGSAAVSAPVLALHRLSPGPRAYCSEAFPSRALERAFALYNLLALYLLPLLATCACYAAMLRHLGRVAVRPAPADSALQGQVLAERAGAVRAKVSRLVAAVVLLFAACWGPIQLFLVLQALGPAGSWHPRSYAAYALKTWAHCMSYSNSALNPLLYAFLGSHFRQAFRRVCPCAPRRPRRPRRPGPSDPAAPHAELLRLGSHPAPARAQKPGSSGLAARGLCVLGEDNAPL

O=C1c2ccccc2C(=O)C1(O)O
active: [2] 61.4 µM | [8] 36.5 µM | [11] 36.5 µM
not listed: [18] | [19] | [20]
inactive: all other assays above

COC(=O)c1ccc(NC(C)=O)cc1OC
not listed: [13] | [16]
inactive: all other assays above

C1OCOCO1
not listed: [16] | [17] | [19]
inactive: all other assays above

COC(=O)CCCCCCCCC(=O)OC
not listed: [18] | [20]
inactive: all other assays above

O=C(OCCN1CCOCC1)c1cccnc1Nc1cccc(C(F)(F)F)c1
not listed: [19]
inactive: all other assays above

CCOC(=O)c1cnc2c(cnn2CC)c1NN=C(C)C
not listed: [16] | [19] | [20]
inactive: all other assays above

CCC(=O)OC(=O)CC
active: [2] 27.1 µM
not listed: [16] | [18]
inactive: all other assays above

COC[C@H](c1ccc(C(F)(F)F)cc1)N1CCN(C2(C)CCN(C(=O)c3c(C)ncnc3C)CC2)C[C@H]1C
active: [13] 5.16 µM
not listed: [18] | [19]
inactive: all other assays above

CC(=O)[C@H]1CC[C@H]2[C@@H]3C[C@H](C)C4=CC(=O)CC[C@]4(C)[C@H]3[C@@H](O)C[C@]12C
not listed: [18] | [19] | [20]
inactive: all other assays above

O=C(O)C(=O)Cc1c[nH]c2ccccc12
active: [2] 54.5 µM
not listed: [19]
inactive: all other assays above

Nc1c(Cl)cc(Cl)cc1Cl
active: [14] 8.58 µM
not listed: [13]
inactive: all other assays above

O=C(c1ccc(F)cc1)C1CCN(CCn2c(=O)[nH]c3ccccc3c2=O)CC1
not listed: [12] | [18] | [19]
inactive: all other assays above

Cc1ccc(N(CC2=NCCN2)c2cccc(O)c2)cc1
not listed: [12] | [13] | [14] | [16] | [17]
inactive: all other assays above

CCN1CC(CCN2CCOCC2)C(c2ccccc2)(c2ccccc2)C1=O (stereo not drawn)
not listed: [12] | [13] | [14] | [16]
inactive: all other assays above

COc1cc(C(=O)NC2CCCNC2)cc(OC)c1OC (stereo not drawn)
not listed: [12] | [13] | [14] | [16]
inactive: all other assays above

OC(CCCN1CCCCC1)(c1ccccc1)c1ccccc1
active: [17] 5.96 µM
not listed: [12] | [13] | [14] | [16]
inactive: all other assays above

CCOC(=O)c1ncn2c1CN(C)C(=O)c1cc(F)ccc1-2
not listed: [12] | [13] | [14]
inactive: all other assays above

CC(C)CC(=O)N[C@H](C(=O)N[C@H](C(=O)N[C@@H](CC(C)C)[C@@H](O)CC(=O)N[C@@H](C)C(=O)N[C@@H](CC(C)C)[C@@H](O)CC(=O)O)C(C)C)C(C)C (Isovaleryl-VV[Sta]A[Sta]-OH)
not listed: [12] | [13] | [14] | [16]
inactive: all other assays above

CCN1CCC[C@H]1CNC(=O)c1cc(S(N)(=O)=O)ccc1OC
not listed: [12] | [13] | [14] | [17] | [20]
inactive: all other assays above

Cc1ccnc(NS(=O)(=O)c2ccc(N)cc2)n1
not listed: [12] | [13] | [14] | [16] | [20]
inactive: all other assays above

CCOc1cc(N)c(Cl)cc1C(=O)NCC1CN(Cc2ccc(F)cc2)CCO1 (stereo not drawn)
not listed: [12] | [13] | [14] | [16]
inactive: all other assays above

O=C1C(CCS(=O)c2ccccc2)C(=O)N(c2ccccc2)N1c1ccccc1 (stereo not drawn)
not listed: [12] | [13] | [14] | [16]
inactive: all other assays above

CN1CCN(C(c2ccccc2)c2ccccc2)CC1
not listed: [12] | [13] | [14] | [16] | [17]
inactive: all other assays above

COc1ccc(C2C(=O)c3ccccc3C2=O)cc1
not listed: [12] | [13] | [14] | [16]
inactive: all other assays above

CC1=NS(=O)(=O)c2cc(Cl)ccc2N1
not listed: [12] | [13] | [14]
inactive: all other assays above

CC(C(=O)O)c1cccc(Oc2ccccc2)c1 (stereo not drawn)
not listed: [12] | [13] | [14]
inactive: all other assays above

Cc1cn[nH]c1
not listed: [12] | [13] | [14]
inactive: all other assays above

CCN1CCCC1CNC(=O)c1cc(S(=O)(=O)CC)c(N)cc1OC (stereo not drawn)
not listed: [12] | [14] | [16] | [17] | [19] | [20]
inactive: all other assays above
